Source: PubChem BioAssay (EPA / NIEHS)
Activity calls are given as the source filed them. Rule for the calls: active = hit-call score of the fitted dose curve at least 0.9, where 1 is the maximum; inactive = score below 0.9.

How the values were obtained:
[1] = read-out: Cyclin Dependent Kinase Inhibitor 1A (CDKN1A), CDKN1A (gene 1026); experiment: LTEA_HepaRG_CDKN1A: Life Technologies and Expression Analysis (LTEA) Assay for Cyclin Dependent Kinase Inhibitor 1A (CDKN1A) using HepaRG (AID 2283450); conditions: mRNA level, 48 h; actives raise or lower the signal
Summary of the method: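 Gain or loss of CDKN1A transcript is scored by bidirectional fitting against 0.5% DMSO vehicle. Human HepaRG cultures receive chemicals for 48 h across an 8-point series peaking at 100 uM; expression comes from qRT-PCR.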

[2] = read-out: Cyclin D1 (CCND1), CCND1 (gene 595); experiment: LTEA_HepaRG_CCND1: Life Technologies and Expression Analysis (LTEA) Assay for Cyclin D1 (CCND1) using HepaRG (AID 2283451); conditions: mRNA level, 48 h; actives raise or lower the signal
Summary of the method: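 Expression change is measured by qRT-PCR in HepaRG cells after 48 h treatment across eight concentrations topping at 100 uM, with duplicate wells and DMSO (0.5%) serving as baseline for bidirectional fitting.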

[3] = read-out: catalase (CAT), CAT (gene 847); experiment: LTEA_HepaRG_CAT: Life Technologies and Expression Analysis (LTEA) Assay for catalase (CAT) using HepaRG (AID 2283452); conditions: mRNA level, 48 h; actives raise or lower the signal
Summary of the method: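 HepaRG cells in serum-free induction medium, 0.5% DMSO vehicle, exposed 48 h in duplicate over 8 half-log concentrations from 100 uM. CAT mRNA measured by qRT-PCR, normalized to ACTB, GAPDH, POLR2A; bidirectional fit versus DMSO.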

[4] = read-out: flavin-containing dimethylaniline monooxygenases 3 (FMO3), FMO3 (gene 2328); experiment: LTEA_HepaRG_FMO3: Life Technologies and Expression Analysis (LTEA) Assay for flavin-containing dimethylaniline monooxygenases 3 (FMO3) using HepaRG (AID 2283453); conditions: mRNA level, 48 h; actives raise or lower the signal
Summary of the method: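 Differentiated HepaRG cells in serum-free induction medium, exposed 48 h in duplicate to 8 half-log concentrations up to 100 uM in 0.5% DMSO. FMO3 mRNA by qRT-PCR, normalized to ACTB, GAPDH, POLR2A; bidirectional fit vs DMSO.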

[5] = read-out: Cytochrome P450 (CYP1A1), CYP1A1 (gene 1543); experiment: LTEA_HepaRG_CYP1A1: Life Technologies and Expression Analysis (LTEA) Assay for Cytochrome P450 (CYP1A1) using HepaRG (AID 2283454); conditions: mRNA level, 48 h; actives raise or lower the signal
Summary of the method: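 Using HepaRG cultures with 0.5% DMSO as vehicle, eight-concentration exposures (max 100 uM) lasted 48 h. Transcript levels were measured by TaqMan qRT-PCR and normalized to ACTB, GAPDH and POLR2A.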

[6] = read-out: Forkhead box O1 (FOXO1), FOXO1 (gene 2308); experiment: LTEA_HepaRG_FOXO1: Life Technologies and Expression Analysis (LTEA) Assay for Forkhead box O1 (FOXO1) using HepaRG (AID 2283456); conditions: mRNA level, 48 h; actives raise or lower the signal
Summary of the method: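 Differentiated HepaRG cells, in serum-free induction medium with 0.5% DMSO, exposed 48 h in duplicate to 8-point half-log series from 100 uM. FOXO1 mRNA measured by TaqMan qRT-PCR, normalized to ACTB, GAPDH, POLR2A; bidirectional fit versus DMSO.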

[7] = CEETOX_H295R_TESTO: CeeTox H295R High-throughput Steroidogenesis Assay for Testosterone (TESTO) (AID 2283457); conditions: actives raise or lower the signal
Summary of the method: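 Steroidogenesis in H295R cells following OECD 456 with minor changes; 48 h exposure. Medium testosterone by HPLC-MS/MS, DMSO as baseline, with MTT viability run in parallel.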

[8] = read-out: growth arrest and DNA damage 45 (GADD45A), GADD45A (gene 1647); experiment: LTEA_HepaRG_GADD45A: Life Technologies and Expression Analysis (LTEA) Assay for growth arrest and DNA damage 45 (GADD45A) using HepaRG (AID 2283458); conditions: mRNA level, 48 h; actives raise or lower the signal
Summary of the method: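 Differentiated HepaRG cells exposed 48 h in serum-free induction medium to 8 concentrations, top 100 uM in half-log steps, 0.5% DMSO. GADD45A mRNA quantified by qRT-PCR, normalized to ACTB, GAPDH and POLR2A; bidirectional fit versus DMSO.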

[9] = read-out: Forkhead box O3 (FOXO3), FOXO3 (gene 2309); experiment: LTEA_HepaRG_FOXO3: Life Technologies and Expression Analysis (LTEA) Assay for Forkhead box O3 (FOXO3) using HepaRG (AID 2283459); conditions: mRNA level, 48 h; actives raise or lower the signal
Summary of the method: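 Differentiated human HepaRG cells, 48 h post-plating, exposed in duplicate for 48 h in serum-free induction medium; 8-point half-log series from 100 uM in 0.5% DMSO. FOXO3 mRNA by TaqMan qRT-PCR, normalized to ACTB/GAPDH/POLR2A; bidirectional fit versus DMSO.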

[10] = read-out: ABC Transporter (ABCB1), ABCB1 (gene 5243); experiment: LTEA_HepaRG_ABCB1: Life Technologies and Expression Analysis (LTEA) Assay for ABC Transporter (ABCB1) using HepaRG (AID 2283460); conditions: mRNA level, 48 h; actives raise or lower the signal
Summary of the method: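 HepaRG cells exposed in duplicate for 48 h in serum-free induction medium to eight half-log concentrations up to 100 uM in 0.5% DMSO. ABCB1 mRNA quantified by qRT-PCR, normalised to ACTB, GAPDH and POLR2A; fitted bidirectionally versus DMSO.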

[11] = read-out: growth arrest and DNA damage 45 (GADD45B), GADD45B (gene 4616); experiment: LTEA_HepaRG_GADD45B: Life Technologies and Expression Analysis (LTEA) Assay for growth arrest and DNA damage 45 (GADD45B) using HepaRG (AID 2283461); conditions: mRNA level, 48 h; actives raise or lower the signal
Summary of the method: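 Human HepaRG monolayers receive chemicals for 48 h at eight half-log concentrations, highest 100 uM, in 0.5% DMSO. Expression is measured by TaqMan qRT-PCR and normalized to ACTB, GAPDH and POLR2A.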

[12] = read-out: ABC Transporter (ABCC3), ABCC3 (gene 8714); experiment: LTEA_HepaRG_ABCC3: Life Technologies and Expression Analysis (LTEA) Assay for ABC Transporter (ABCC3) using HepaRG (AID 2283462); conditions: mRNA level, 48 h; actives raise or lower the signal
Summary of the method: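 Transcriptional change of ABCC3 in HepaRG after 48 h treatment, determined by qRT-PCR normalized to endogenous controls. Concentrations spanned eight half-log steps to 100 uM in 0.5% DMSO.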

[13] = read-out: ABC Transporter (ABCB11), ABCB11 (gene 8647); experiment: LTEA_HepaRG_ABCB11: Life Technologies and Expression Analysis (LTEA) Assay for ABC Transporter (ABCB11) using HepaRG (AID 2283463); conditions: mRNA level, 48 h; actives raise or lower the signal
Summary of the method: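 Differentiated human HepaRG cells in serum-free induction medium, dosed in duplicate for 48 h. Eight-point half-log series from 100 uM in 0.5% DMSO; ABCB11 mRNA by qRT-PCR, normalized to ACTB, GAPDH, POLR2A, fitted bidirectionally versus DMSO.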

[14] = read-out: ABC Transporter (ABCC2), ABCC2 (gene 1244); experiment: LTEA_HepaRG_ABCC2: Life Technologies and Expression Analysis (LTEA) Assay for ABC Transporter (ABCC2) using HepaRG (AID 2283464); conditions: mRNA level, 48 h; actives raise or lower the signal
Summary of the method: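 After plating and 48 h culture, HepaRG medium is replaced with serum-free induction medium and chemicals are added (8 concentrations, max 100 uM, 0.5% DMSO) for 48 h. Total RNA then undergoes qRT-PCR for ABCC2 with housekeeping normalization.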

[15] = read-out: Broad substrate specificity ATP-binding cassette transporter ABCG2 (Homo sapiens) (UniProt Q9UNQ0); experiment: LTEA_HepaRG_ABCG2: Life Technologies and Expression Analysis (LTEA) Assay for ABC Transporter (ABCG2) using HepaRG (AID 2283465); conditions: mRNA level, 48 h; actives raise or lower the signal
Summary of the method: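 Differentiated HepaRG cells were exposed for 48 h in serum-free induction medium to 8 half-log concentrations, top 100 uM, in 0.5% DMSO. ABCG2 mRNA was measured by qRT-PCR, normalized to ACTB, GAPDH and POLR2A, with bidirectional fitting versus DMSO.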

[16] = read-out: ATP-citrate lyase (ACLY), ACLY (gene 47); experiment: LTEA_HepaRG_ACLY: Life Technologies and Expression Analysis (LTEA) Assay for ATP-citrate lyase (ACLY) using HepaRG (AID 2283466); conditions: mRNA level, 48 h; actives raise or lower the signal
Summary of the method: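 Differentiated HepaRG cells exposed 48 h in serum-free induction medium to eight half-log concentrations up to 100 uM in 0.5% DMSO, duplicates. Transcript measured by Fluidigm TaqMan qRT-PCR, normalized to ACTB, GAPDH, POLR2A; bidirectional fit versus DMSO.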

[17] = read-out: Peroxisomal acyl-coenzyme A oxidase 1 (ACOX1) gene, ACOX1 (gene 51); experiment: LTEA_HepaRG_ACOX1: Life Technologies and Expression Analysis (LTEA) Assay for Peroxisomal acyl-coenzyme A oxidase 1 (ACOX1) gene using HepaRG (AID 2283467); conditions: mRNA level, 48 h; actives raise or lower the signal
Summary of the method: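 HepaRG cells, plated 48 h then switched to serum-free induction medium, were exposed in duplicate for 48 h to 8-point half-log concentrations up to 100 uM in 0.5% DMSO. ACOX1 mRNA was measured by qRT-PCR, normalized to ACTB/GAPDH/POLR2A, and fitted bidirectionally versus DMSO.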

[18] = read-out: CFLAR gene, CFLAR (gene 8837); experiment: LTEA_HepaRG_CFLAR: Life Technologies and Expression Analysis (LTEA) Assay for CFLAR gene using HepaRG (AID 2283455); conditions: mRNA level, 48 h; actives raise or lower the signal
Summary of the method: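 Differentiated HepaRG cells in serum-free induction medium were exposed 48 h in duplicate to eight half-log concentrations up to 100 uM in 0.5% DMSO; mRNA measured by TaqMan qRT-PCR, normalized to ACTB, GAPDH, POLR2A; bidirectional fitting versus DMSO.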

[19] = read-out: Alkaline Phosphatase, Placental (ALPP) gene, ALPP (gene 250); experiment: LTEA_HepaRG_ALPP: Life Technologies and Expression Analysis (LTEA) Assay for Alkaline Phosphatase, Placental (ALPP) gene using HepaRG (AID 2283468); conditions: mRNA level, 48 h; actives raise or lower the signal
Summary of the method: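 Using human liver HepaRG cells, chemicals are tested in duplicate over 48 h at half-log concentrations topping at 100 uM; phenobarbital 1 mM serves as induction control. ALPP mRNA change by qRT-PCR, bidirectional fit against vehicle.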

Measured: AC50

Broad substrate specificity ATP-binding cassette transporter ABCG2 (Homo sapiens), sequence (Q9UNQ0 whole entry, looked up): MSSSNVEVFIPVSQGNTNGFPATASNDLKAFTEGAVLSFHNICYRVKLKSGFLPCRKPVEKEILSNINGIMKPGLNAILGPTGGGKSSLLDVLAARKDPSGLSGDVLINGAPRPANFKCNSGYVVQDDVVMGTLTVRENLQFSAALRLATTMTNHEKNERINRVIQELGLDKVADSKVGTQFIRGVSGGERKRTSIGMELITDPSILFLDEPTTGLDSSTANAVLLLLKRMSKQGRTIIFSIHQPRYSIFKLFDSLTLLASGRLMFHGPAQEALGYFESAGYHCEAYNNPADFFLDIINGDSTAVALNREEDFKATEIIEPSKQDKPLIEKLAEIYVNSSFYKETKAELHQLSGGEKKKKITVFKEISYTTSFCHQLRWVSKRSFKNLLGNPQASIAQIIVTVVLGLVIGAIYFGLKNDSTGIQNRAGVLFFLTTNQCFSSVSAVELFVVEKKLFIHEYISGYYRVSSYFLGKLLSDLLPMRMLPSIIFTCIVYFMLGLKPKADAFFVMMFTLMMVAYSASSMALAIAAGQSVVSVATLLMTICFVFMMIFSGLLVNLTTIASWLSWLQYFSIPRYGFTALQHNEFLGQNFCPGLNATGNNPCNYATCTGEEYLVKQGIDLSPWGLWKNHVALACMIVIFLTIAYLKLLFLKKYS

COP(=S)(OC)SCn1nnc2ccccc2c1=O
inactive: [1] | [2] | [3] | [4] | [6] | [7] | [8] | [9] | [10] | [11] | [12] | [13] | [14] | [16] | [17]
active: [5] 50 µM | [15] 15.5 µM

Cc1ccc(N=CN(C)C=Nc2ccc(C)cc2C)c(C)c1
inactive: [1] | [2] | [3] | [4] | [18] | [6] | [8] | [9] | [10] | [11] | [12] | [13] | [14] | [15] | [17] | [19]
active: [5] 41.2 µM

Cc1nc(N(C)C)nc(OC(=O)N(C)C)c1C
inactive: [1] | [2] | [3] | [4] | [18] | [6] | [8] | [11] | [12] | [13] | [14] | [15] | [17] | [19]
active: [5] 34.3 µM | [10] 9.92 µM

Cc1cnc(C2=NC(C)(C(C)C)C(=O)N2)c(C(=O)O)c1 (centres undefined)
inactive: [1] | [2] | [3] | [4] | [6] | [8] | [9] | [10] | [11] | [12] | [13] | [14] | [15] | [17] | [19]
active: [5] 71.2 µM

COCC(=O)N(c1c(C)cccc1C)C(C)C(=O)OC (centres undefined)
inactive: [1] | [2] | [3] | [4] | [5] | [6] | [8] | [9] | [10] | [11] | [12] | [13] | [14] | [15] | [16] | [17]

COC(=O)c1c(C(F)F)nc(C(F)(F)F)c(C2=NCCS2)c1CC(C)C
inactive: [1] | [2] | [3] | [4] | [5] | [6] | [9] | [10] | [11] | [12] | [13] | [15] | [16] | [17]
active: [8] 0.0299 µM | [14] 50 µM

CC1(C)CCC(=Cc2ccc(Cl)cc2)C1(O)Cn1cncn1 (centres undefined)
inactive: [1] | [2] | [3] | [4] | [6] | [7] | [8] | [9] | [11] | [12] | [13] | [14] | [15] | [17]
active: [5] 11.2 µM | [10] 4.18 µM
